Measured values from the antibiotic and cytotoxicity screens of Wong et al. (2023).
The campaign covered roughly 39,000 compounds. About 500 (1.3%) were called active. Many of the other results were omitted from the sample, so actives are more common in it than they were.

System: S. aureus RN4220
Test: growth inhibition call (relative growth <= 0.2)
Settings: 50 µM

SMILES | growth inhibition call
COc1ccc(S(=O)(=O)N(C)C[C@H]2OCCCC[C@H](C)Oc3ccc(NC(=O)CCC(F)(F)F)cc3C(=O)N([C@H](C)CO)C[C@H]2C)cc1 | inactive
C[C@H](CO)N1C[C@H](C)[C@H](CN(C)C(=O)CCCN(C)C)OCCCC[C@H](C)Oc2ccc(NS(C)(=O)=O)cc2C1=O | inactive
COC1CC(OC2C(C)=CCC3CC(CC4(CCC(C)C(C5CCCCC5)O4)O3)OC(=O)C3C=C(C)C(=NO)C4OCC(=CC=CC2C)C34O)OC(C)C1O (configuration not stated) | inactive
CO[C@H]1C[C@@H](O[C@@H]2/C(C)=C/C[C@@H]3C[C@@H](C[C@]4(CC[C@H](C)[C@@H](C5CCCCC5)O4)O3)OC(=O)[C@@H]3C=C(C)/C(=N/O)[C@H]4OC/C(=C\C=C\[C@@H]2C)[C@]43O)O[C@@H](C)[C@@H]1O | inactive
CCC1OC(=O)C(C)C(OC2CC(C)(OC)C(O)C(C)O2)C(C)C(OC2OC(C)CC(N(C)C)C2O)C(C)(O)CC(C)C(=NOCOCCOC)C(C)C(O)C1(C)O (configuration not stated) | active
C[C@@H]1CN([C@H](C)CO)C(=O)c2cc(NC(=O)Nc3ccccc3)ccc2O[C@@H](C)CCCCO[C@@H]1CN(C)Cc1ccccc1 | inactive
C[C@H](CO)N1C[C@H](C)[C@@H](CN(C)Cc2ccccc2)Oc2ccc(NC(=O)Cn3cnnn3)cc2CC1=O | inactive
Cc1noc(C)c1NC(=O)N[C@@H]1CC[C@H](CC(=O)N2CCN(C)CC2)O[C@H]1CO | inactive
CC(C)N1C[C@H](C)[C@@H](CN(C)Cc2ccc(Oc3ccccc3)cc2)Oc2c(NC(=O)C3CCN(C)CC3)cccc2C1=O | inactive
CO[C@@H]1CN(C)C(=O)c2cc(NS(C)(=O)=O)ccc2OC[C@@H](C)N(C(=O)C2CCCCC2)C[C@@H]1C | inactive
C[C@H](CO)N1C[C@H](C)[C@H](CN(C)S(=O)(=O)c2ccc(Cl)cc2)Oc2ccc(N(C)C)cc2CC1=O | inactive
NCc1cn(-c2ccccc2)nc1C12CC3CC(CC(C3)C1)C2 | active
C[C@@H]1CN([C@@H](C)CO)C(=O)Cc2cc(NC(=O)NC3CCCCC3)ccc2O[C@H]1CN(C)S(C)(=O)=O | inactive
O=C(C[C@@H]1C=C[C@@H](NC(=O)Nc2ccc3c(c2)OCO3)[C@H](CO)O1)NCCCN1CCOCC1 | inactive
c1ccc(-c2nc(C34CC5CC(CC(C5)C3)C4)cs2)cc1 | inactive
CCN1CCN(C(=O)N[C@@H](C(=O)N[C@@H]2C(=O)N3[C@@H]2SC(C)(C)[C@@H]3C(=O)O)c2ccccc2)C(=O)C1=O | active
C[C@H](CO)N1C[C@H](C)[C@H](CN(C)S(C)(=O)=O)Oc2ncc(C#CCN(C)C)cc2C1=O | inactive
CSc1cccc2sc(Nc3ccc(Cl)cc3)nc12 | active
Cc1cc(CC(=O)O)n(C)c1C(=O)c1ccc(Cl)cc1 | inactive
C[C@@H]1CN([C@H](C)CO)C(=O)Cc2cc(NC(=O)Cc3cn(C)c4ccccc34)ccc2O[C@H]1CN(C)C | inactive
O=C(O)c1ccc(S(=O)(=O)N(Cc2ccc(OC(F)(F)F)cc2)c2ncc(C(F)(F)F)cc2Cl)cc1 | active
Cc1nnc(SCC2=C(C(=O)O)N3C(=O)[C@@H](N)[C@H]3SC2)s1 | inactive
C[C@@H]1CN([C@@H](C)CO)C(=O)c2cc(NC(=O)Nc3ccc(C(F)(F)F)cc3)ccc2O[C@@H]1CN(C)Cc1ccc2c(c1)OCO2 | inactive
Cc1cccnc1[C@H](c1ccc(F)cc1)N(C)C(=O)C1CCN(CCn2cnc3c2c(=O)n(C)c(=O)n3C)CC1 | inactive

SMILES | growth inhibition call
Cc1ccc(S(=O)(=O)N(C)C[C@@H]2Oc3ccc(NC(=O)NC(C)C)cc3CC(=O)N([C@H](C)CO)C[C@@H]2C)cc1 | inactive
CN1C(=O)c2cc(NS(=O)(=O)c3ccc(F)cc3)ccc2OC[C@H]2O[C@H](CC(=O)NCC(F)(F)F)CC[C@H]21 | inactive
C[C@H]1CN([C@@H](C)CO)C(=O)c2cc(NC(=O)Nc3ccc(C(F)(F)F)cc3)ccc2O[C@H]1CN(C)Cc1ccc2c(c1)OCO2 | active
COc1ccc(NC(=O)Nc2ccc3c(c2)C(=O)N([C@H](C)CO)C[C@H](C)[C@H](CN(C)C(=O)C2CCCCC2)OCCCC[C@H](C)O3)cc1 | inactive
O=C(C[C@@H]1CC[C@H]2[C@@H](COC[C@@H](O)CN2S(=O)(=O)c2ccc(Cl)cc2)O1)N1CCc2ccccc2C1 | inactive
Cc1ccc(S(=O)(=O)N(C)C[C@H]2Oc3c(NC(=O)C4CC4)cccc3C(=O)N([C@@H](C)CO)C[C@@H]2C)cc1 | inactive
CC(C)NC(=O)Nc1ccc2c(c1)C(=O)N([C@H](C)CO)C[C@H](C)[C@@H](CN(C)C(=O)Nc1ccc(F)cc1)OCCCC[C@@H](C)O2 | inactive
Cc1ccc(OCc2ccc(Cl)cc2)c(C(C)(C)C)c1 | inactive
Cn1nnnc1SCC1=C(C(=O)[O-])N2C(=O)C(NC(=O)C(OC=O)c3ccccc3)C2SC1.[Na+] (configuration not stated) | active
CC(C)NC(=O)Nc1ccc2c(c1)C(=O)N([C@H](C)CO)C[C@H](C)[C@@H](CN(C)C(=O)Nc1ccc(F)cc1)OCCCC[C@H](C)O2 | inactive
Cc1c[nH]c2ccccc12 | inactive
C#CCOc1ccc(-c2c(C(=O)NC3CCCCC3)oc(OC)c2S(=O)(=O)c2ccc(Cl)cc2)cc1 | inactive
COCCNC(=O)C[C@@H]1C[C@H]2c3cc(NS(C)(=O)=O)ccc3O[C@H]2[C@@H](CO)O1 | inactive
O=c1[nH]c(=O)n([C@@H]2C[C@@H](O)[C@@H](CO)O2)cc1F | active
COc1cccc(S(=O)(=O)N(C)C[C@@H]2Oc3ncc(C#CC(C)C)cc3C(=O)N([C@@H](C)CO)C[C@H]2C)c1 | inactive
Cc1ccc(S(=O)(=O)N(C)C[C@@H]2Oc3ccc(N(C)C)cc3CC(=O)N([C@@H](C)CO)C[C@@H]2C)cc1 | inactive
O=C(C[C@@H]1CC[C@@H]2[C@H](COC[C@@H](O)CN2C(=O)Nc2cccc(Cl)c2)O1)NCc1ccccc1F | active
C[C@@H]1CCCCO[C@H](CN(C)S(=O)(=O)c2cn(C)cn2)[C@H](C)CN([C@H](C)CO)C(=O)c2cc(N(C)C)ccc2O1 | inactive
Nc1cc(=O)[nH]c(=O)n1Cc1ccccc1 | inactive
CO[C@@H]1CN(C)C(=O)c2cc(NC(=O)C3CC3)ccc2OC[C@H](C)N(C(=O)CN2CCOCC2)C[C@H]1C | inactive
CO[C@@H]1CN(C)C(=O)c2ccc(NC(=O)C3CC3)cc2OC[C@@H](C)N(C(=O)Nc2ccc(C(F)(F)F)cc2)C[C@H]1C | inactive
O=C(O)c1cc(F)c2nc(N3[C@@H]4CC[C@H]3C[C@@H](OCc3c(-c5ccccc5OC(F)(F)F)noc3C3CC3)C4)sc2c1 | active
C[C@H](CO)N1C[C@H](C)[C@@H](CN(C)Cc2ccc(C(=O)Nc3ccccc3N)cc2)Oc2c(NS(=O)(=O)c3cn(C)cn3)cccc2C1=O | inactive
CC(C)c1cc(=O)n2nc(N)nc2[nH]1 | inactive

SMILES | growth inhibition call
O=C(N[C@@H](c1ccc(-c2ccccc2)cc1)c1cnccn1)C1CCN(Cc2ccc(Cl)c(Cl)c2)CC1 | inactive
COc1ccc(NC(=O)N(C)C[C@H]2Oc3c(NC(=O)c4cnccn4)cccc3C(=O)N([C@@H](C)CO)C[C@@H]2C)cc1 | inactive
COC(=O)c1c(C)cc(OC(=O)c2c(C)cc(O)c(C=O)c2O)c(C)c1O | inactive
C[C@H](CO)N1C[C@H](C)[C@H](CN(C)C(=O)Nc2ccc3c(c2)OCO3)Oc2c(NC(=O)Nc3ccc(C(F)(F)F)cc3)cccc2C1=O | active
Cc1cc(C(=O)Nc2cccc3c2O[C@@H](CN(C)C(=O)Nc2c(C)noc2C)[C@H](C)CN([C@H](C)CO)C3=O)n(C)n1 | inactive
CNC[C@H]1OCCCC[C@@H](C)Oc2ccc(NC(=O)Nc3ccc(C(F)(F)F)cc3)cc2C(=O)N([C@H](C)CO)C[C@H]1C | active
C=CC[n+]1ccccc1/C=N/O | inactive
C[C@@H]1CCCCO[C@@H](CN(C)S(=O)(=O)c2cn(C)cn2)[C@@H](C)CN([C@H](C)CO)C(=O)c2cc(NS(=O)(=O)c3cn(C)cn3)ccc2O1 | inactive
COCC(=O)N(C)C[C@H]1Oc2cc(C#Cc3cccnc3)ccc2S(=O)(=O)N([C@@H](C)CO)C[C@@H]1C | inactive
COc1ccc(CN(C)C[C@@H]2Oc3ccc(NC(=O)Nc4ccc(C(F)(F)F)cc4)cc3C(=O)N([C@H](C)CO)C[C@@H]2C)cc1 | active
Cc1ccc(C(=O)N(CCCN)[C@@H](c2oc3cc(Cl)ccc3c(=O)c2Cc2ccccc2)C(C)C)cc1 | inactive
COc1cc(C(=O)N2CCN(CCN3C(=O)c4cccc5cccc(c45)C3=O)CC2)cc(OC)c1OC | inactive
CCOC(=O)c1cc2c(c(-c3ccccc3)n1)[C@@H](CCO[Si](C)(C)C(C)(C)C)N(S(=O)(=O)C(C)(C)C)C2 | inactive
C[C@@H]1CN([C@@H](C)CO)C(=O)Cc2cc(NC(=O)Cn3cnnn3)ccc2O[C@H]1CN(C)S(=O)(=O)c1ccc(Cl)cc1 | inactive
COCCn1c(=NN)[nH]c2ccsc2c1=O | inactive
Cl.Cl.N=C(NCCCCCCNC(=N)NC(=N)Nc1ccc(Cl)cc1)NC(=N)Nc1ccc(Cl)cc1 | active
C[C@@H]1CN([C@H](C)CO)C(=O)c2cccc(NS(=O)(=O)c3cn(C)cn3)c2O[C@H]1CN(C)C(=O)NC1CCCCC1 | inactive
COc1ccc(NC(=O)Nc2ccc3c(c2)C(=O)N([C@H](C)CO)C[C@H](C)[C@@H](CN(C)S(=O)(=O)c2ccccc2)OCCCC[C@H](C)O3)cc1 | inactive
Cc1cc(NN)nc(SCC(=O)NN)n1 | inactive
C=CCNC(=O)[C@@H]1[C@H]2C(=O)O[C@H](c3ccccc3)[C@H](c3ccccc3)N2[C@H](c2ccc(O)cc2)[C@@]12C(=O)Nc1ccc(C#CC3=CCCCC3)cc12 | inactive
CN(C)C1C(O)=C(C(N)=O)C(=O)C2(O)C(O)=C3C(=O)c4c(O)ccc(Cl)c4C(O)C3CC12.Cl (configuration not stated) | inactive
COc1ccc(C2=N[C@H](c3ccc(Cl)cc3)[C@H](c3ccc(Cl)cc3)N2C(=O)N2CCNC(=O)C2)c(OC(C)C)c1 | inactive
C[C@@H](O)[C@H]1C(=O)N2C(C(=O)O)=C(SCCNC=N)C[C@H]12 | inactive
NC(=O)N1C(=O)[C@H]2[C@H](C1=O)[C@H]1C=C(c3ccc(CO)cc3)[C@@H]2[C@@H](C2CC2)N1Cc1cc2c(cc1Br)OCO2 | inactive
